Active and inactive are the calls of the source.
Legend:
[1] = tested on: PRMT1 (protein arginine N-methyltransferase 1); assay: small molecules binding arginine methyltransferase PRMT1 – biochemical, small-molecule microarray, 635 nm fluorescence, primary screen (AID 1088); conditions: higher = more signal;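 note: binding of Prmt1 protein to compounds spotted on small-molecule microarray slides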
[2] = growth effects on S. cerevisiae YJM789 – YJM789 clinical isolate, OD600, 24 h, basal, primary screen (AID 1089); conditions: higher = more signal, called active from +8 up or from −8 down;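 note: growth of clinical yeast isolate S. cerevisiae YJM 789 seeded 1000 cells per well; test concentration not given here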
[3] = S. pombe growth modifiers, basal conditions – strain 972, OD600, 24 h, no modulator, primary screen (AID 1090);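 note: basal condition with compound alone and no growth modifier present; test concentration not given here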; conditions: S. pombe 972 growth, higher = more signal, called active from +8 up or from −8 down
[4] = budding yeast growth modifiers under rapamycin – strain BY4716, OD600, 96 h, primary screen (AID 1091); note: test concentration not given here; conditions: S. cerevisiae BY4716 + rapamycin, higher = more signal, called active from +8 up or from −8 down
[5] = target: Torsin-1A-interacting protein 2 (Homo sapiens) (UniProt Q8NFQ8); assay: small molecules binding lysate-expressed LULL1 – cell lysate, human LULL1 lysate, 635/667 nm fluorescence, primary screen (AID 1092); conditions: small-molecule microarray, hLULL1 lysate binding, 635 nm fluorescence; higher = more signal;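 note: probe is lysate of COS7 cells overexpressing human LULL1; score merges per-feature 667 nm fluorescence with signal-to-noise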
Sequence of Torsin-1A-interacting protein 2 (Homo sapiens) (Q8NFQ8 whole entry, looked up): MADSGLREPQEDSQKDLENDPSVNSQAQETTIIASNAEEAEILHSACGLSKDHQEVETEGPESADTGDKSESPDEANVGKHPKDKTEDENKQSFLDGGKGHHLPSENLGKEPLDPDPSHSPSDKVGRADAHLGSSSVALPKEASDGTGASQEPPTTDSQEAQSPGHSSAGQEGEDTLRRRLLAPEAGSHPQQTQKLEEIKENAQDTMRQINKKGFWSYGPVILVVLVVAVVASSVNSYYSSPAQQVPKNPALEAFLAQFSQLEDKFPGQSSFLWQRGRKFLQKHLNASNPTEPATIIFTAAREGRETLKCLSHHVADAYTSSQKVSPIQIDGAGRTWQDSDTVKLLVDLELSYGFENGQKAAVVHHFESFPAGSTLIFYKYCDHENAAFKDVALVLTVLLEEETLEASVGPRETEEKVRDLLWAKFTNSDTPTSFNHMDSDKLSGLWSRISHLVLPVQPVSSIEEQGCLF

[6] = optical density change of DRC41 E. coli – strain DRC41, OD650, 24 h, E. coli filamentation project, primary screen (AID 1093);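 note: MC1000 strain lacking acrAB efflux and sulA so SOS filamentation is blocked; test concentration not given here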; conditions: E. coli DRC41 growth, higher = more signal, called active from +8 up or from −8 down
[7] = probe aLefty2 binding to arrayed compounds – biochemical, biotinylated probe, 635/667 nm fluorescence, primary screen (AID 1094); conditions: small-molecule microarray, higher = more signal;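 note: score merges spot fluorescence near 667 nm with spot signal-to-noise ratio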
[8] = tested on: Noggin (protein binding on small-molecule microarray); assay: small molecules binding Noggin protein – biochemical, 635/667 nm fluorescence, primary screen (AID 1095); conditions: 635 nm fluorescence, higher = more signal;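 note: score merges 667 nm feature fluorescence with signal to noise over triplicate slides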
[9] = target: Neurogenic locus notch homolog protein 3 (Homo sapiens) (UniProt Q9UM47); assay: small molecules binding NOTCH3 protein – biochemical, 635/667 nm fluorescence, primary screen (AID 1096); conditions: small-molecule microarray, 635 nm fluorescence, higher = more signal
Sequence of Neurogenic locus notch homolog protein 3 (Homo sapiens) (Q9UM47 whole entry, looked up): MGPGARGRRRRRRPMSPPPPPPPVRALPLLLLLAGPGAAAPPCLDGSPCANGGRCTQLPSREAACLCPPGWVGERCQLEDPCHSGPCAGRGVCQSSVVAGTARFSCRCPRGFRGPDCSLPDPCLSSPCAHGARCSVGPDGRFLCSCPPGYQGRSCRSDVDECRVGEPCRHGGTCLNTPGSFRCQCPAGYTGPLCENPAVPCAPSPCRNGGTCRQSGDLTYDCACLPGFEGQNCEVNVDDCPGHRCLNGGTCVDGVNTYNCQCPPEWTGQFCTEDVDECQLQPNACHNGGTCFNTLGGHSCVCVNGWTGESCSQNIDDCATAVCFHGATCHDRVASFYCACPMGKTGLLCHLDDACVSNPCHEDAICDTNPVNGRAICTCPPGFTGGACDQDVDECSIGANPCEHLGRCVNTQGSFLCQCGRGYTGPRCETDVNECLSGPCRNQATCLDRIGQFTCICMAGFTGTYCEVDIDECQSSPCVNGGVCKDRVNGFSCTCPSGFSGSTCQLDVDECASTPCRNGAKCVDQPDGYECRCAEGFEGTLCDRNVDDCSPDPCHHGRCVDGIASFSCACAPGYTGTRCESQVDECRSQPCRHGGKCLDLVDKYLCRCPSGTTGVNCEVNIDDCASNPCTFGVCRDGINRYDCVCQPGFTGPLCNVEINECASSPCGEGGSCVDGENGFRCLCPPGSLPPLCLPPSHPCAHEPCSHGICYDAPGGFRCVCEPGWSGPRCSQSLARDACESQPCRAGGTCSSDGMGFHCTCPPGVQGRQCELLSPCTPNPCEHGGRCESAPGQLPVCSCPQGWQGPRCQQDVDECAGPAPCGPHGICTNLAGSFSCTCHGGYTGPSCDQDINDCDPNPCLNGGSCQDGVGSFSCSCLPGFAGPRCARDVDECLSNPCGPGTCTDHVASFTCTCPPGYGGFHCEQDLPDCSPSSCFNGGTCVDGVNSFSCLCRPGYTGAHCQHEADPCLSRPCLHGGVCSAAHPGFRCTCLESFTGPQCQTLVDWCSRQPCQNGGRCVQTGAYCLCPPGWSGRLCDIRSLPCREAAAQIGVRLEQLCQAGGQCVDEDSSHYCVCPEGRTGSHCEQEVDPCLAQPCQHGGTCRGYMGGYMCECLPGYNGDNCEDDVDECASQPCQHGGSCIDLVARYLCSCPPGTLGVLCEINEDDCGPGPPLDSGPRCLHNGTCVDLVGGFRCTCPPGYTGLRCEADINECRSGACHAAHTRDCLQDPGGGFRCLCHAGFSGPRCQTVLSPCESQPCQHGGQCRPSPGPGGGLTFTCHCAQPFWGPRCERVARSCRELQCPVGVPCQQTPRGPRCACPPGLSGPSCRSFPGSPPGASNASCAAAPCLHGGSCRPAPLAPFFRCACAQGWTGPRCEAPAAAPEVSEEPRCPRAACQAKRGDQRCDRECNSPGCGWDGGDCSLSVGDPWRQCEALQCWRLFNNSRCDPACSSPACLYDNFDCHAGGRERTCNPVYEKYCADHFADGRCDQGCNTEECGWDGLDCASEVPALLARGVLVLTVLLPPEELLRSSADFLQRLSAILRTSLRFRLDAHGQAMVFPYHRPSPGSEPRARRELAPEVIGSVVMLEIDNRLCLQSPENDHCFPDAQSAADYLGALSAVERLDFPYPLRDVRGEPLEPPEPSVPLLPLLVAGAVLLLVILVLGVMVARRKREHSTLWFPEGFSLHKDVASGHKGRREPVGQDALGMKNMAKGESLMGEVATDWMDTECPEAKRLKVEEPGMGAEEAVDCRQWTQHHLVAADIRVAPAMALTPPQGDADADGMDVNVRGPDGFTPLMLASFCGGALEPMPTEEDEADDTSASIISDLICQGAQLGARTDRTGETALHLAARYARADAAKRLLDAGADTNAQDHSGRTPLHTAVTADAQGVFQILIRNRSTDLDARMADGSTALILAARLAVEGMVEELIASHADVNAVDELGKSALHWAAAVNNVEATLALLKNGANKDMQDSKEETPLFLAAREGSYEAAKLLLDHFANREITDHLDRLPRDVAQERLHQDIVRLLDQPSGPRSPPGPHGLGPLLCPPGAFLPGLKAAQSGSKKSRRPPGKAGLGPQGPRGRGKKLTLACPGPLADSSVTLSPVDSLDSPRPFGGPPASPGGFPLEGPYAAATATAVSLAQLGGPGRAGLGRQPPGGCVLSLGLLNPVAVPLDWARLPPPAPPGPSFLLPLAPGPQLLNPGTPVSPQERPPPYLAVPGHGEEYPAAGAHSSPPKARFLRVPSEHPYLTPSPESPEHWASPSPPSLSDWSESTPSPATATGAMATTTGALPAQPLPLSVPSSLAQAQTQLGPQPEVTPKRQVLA

[10] = probe aEGFR binding to arrayed compounds – biochemical, biotinylated probe, 635/667 nm fluorescence, primary screen (AID 1097); conditions: small-molecule microarray, higher = more signal;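 note: probe is a biotinylated anti-EGFR antibody binding compounds printed on slides; score combines fluorescence near 667 nm and signal to noise of each spot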

SMILES	composite z-score [1]	z-score [2]	z-score [3]	z-score [4]	composite z-score [5]	z-score [6]	composite z-score [7]	composite z-score [8]	composite z-score [9]	composite z-score [10]
C=CC[C@@]1(C(=O)N2CCCCC2)N=C(c2ccc(OCCCO)cc2)O[C@@H]1c1ccccc1N=[N+]=[N-]	1.54	-0.989 (inactive)	-0.577 (inactive)	1.13 (inactive)	3.23	1.07 (inactive)	0.286	0.564	1.13	0.14
CN1C(=O)C2C=CC(C(O)C=Cc3ccc([N+](=O)[O-])cc3)N(Nc3ccccc3)C2C1=O (stereo not given)	1.51	-0.131 (inactive)	-1.18 (inactive)	-0.656 (inactive)	1.62	-1.35 (inactive)	0.0849	0.577	1.12	-0.0372
Cc1c(NC(=O)/C(C#N)=C/c2cccc([N+](=O)[O-])c2)c(=O)n(-c2ccccc2)n1C	0.366	-3.18 (inactive)	-2.55 (inactive)	-2.2 (inactive)	1.92	0.0751 (inactive)	-0.26	0.21	1.07	0.006
CO[C@H]1O[C@H](CO)[C@@H](OC(=O)Nc2ccc(Br)cc2)[C@@H]2OC(=O)[C@H](Cc3cccc(Br)c3)C/C=C/C[C@@H](Cc3cccc(Br)c3)C(=O)O[C@@H]12	0.0859	-0.163 (inactive)	-2.81 (inactive)	30.3 (active)	0.763	1.26 (inactive)	-0.112	0.594	0.911	-0.0828
COc1ccc([Si](C)(C)[C@@H]2[C@@H](CCn3cc(CCO)nn3)O[C@]3(C(=O)N(Cc4cccc(N5C(=O)c6cccc7cccc5c67)c4)c4ccccc43)[C@H]2C)cc1	1.55	1.29 (inactive)	1.56 (inactive)	20.9 (active)	1.76	1.17 (inactive)	-0.0956	1.14	0.903	-0.125
COCCOC(=O)N1C(=O)[C@@]2(c3ccccc31)[C@H](c1ccc(OCCO)cc1)N1[C@H](c3ccccc3)[C@H](c3ccccc3)OC(=O)[C@H]1[C@@H]2C(=O)N1CCc2cc(OC)c(OC)cc2C1	1.53	1.93 (inactive)	0.856 (inactive)	4.71 (inactive)	3.09	0.0474 (inactive)	0.284	1.12	1.14	0.246
NCCCCCNC(=O)[C@H]1C[C@H]2C(=O)N3CCC[C@H]3C(=O)N2[C@H]1c1ccc(O)cc1	1.56	-0.948 (inactive)	-0.283 (inactive)	-0.507 (inactive)	2.58	-0.346 (inactive)	0.821	0.813	0.573	0.426
O=C(CS)NCCCCCNC(=O)[C@@H]1C[C@@H]2C(=O)NCC(=O)N2[C@@H]1c1cccc(OCCO)c1	0.701	-5.72 (inactive)	-0.31 (inactive)	-0.485 (inactive)	2.92	2.71 (inactive)	-0.0823	0.271	0.328	-0.0466
C#CCOc1ccc(C[C@@H](C(=O)OC)N(CC#C)[C@@H](/C=C/C2CC2)[C@H](O)Cc2ccccc2)cc1	-0.828	0.591 (inactive)	0.027 (inactive)	1.29 (inactive)	-0.361	-0.914 (inactive)	-0.0561	-0.446	-0.384	-0.312
COC(=O)[C@@]1(Cc2ccccc2)[C@H]2c3cc(C(=O)N(C)C)n(Cc4ccc(OC)c(OC)c4)c3C[C@H]2CN1C(=O)c1ccccc1	0.42	-0.257 (inactive)	0.836 (inactive)	0.534 (inactive)	3.53	-0.793 (inactive)	0.728	0.0998	1.03	0.426
CCCCN1CC=CC23O[C@@H]4/C=C\CCCOC(=O)C4[C@H]2C(=O)N(CCCO)[C@@H]3C1=O (stereo not given in full)	1.27	-1.15 (inactive)	-1.04 (inactive)	-0.513 (inactive)	2.86	0.0383 (inactive)	-0.212	-0.991	-0.1	-0.324
CC(=O)NCCCC[C@@H]1NC(=O)[C@H]2C[C@@H](C(=O)O)[C@@H](c3ccc(O)cc3)N2C1=O	1.55	2.13 (inactive)	-2.62 (inactive)	2.72 (inactive)	2.84	-0.817 (inactive)	0.14	1.67	1.04	0.138
C=CC[C@]1(C(N)=O)COC(c2ccc(OCCCO)cc2)=N1	0.322	0.924 (inactive)	-1.09 (inactive)	-1.09 (inactive)	1.38	1.27 (inactive)	0.301	0.27	-0.769	-0.139
COC(=O)[C@@]1(Cc2ccc(F)cc2)[C@H]2c3cc(C(=O)N(C)C)n(Cc4cc(C)n(C)n4)c3C[C@H]2CN1C(=O)c1ccccc1	1.02	0.619 (inactive)	0.456 (inactive)	-0.109 (inactive)	3.09	-0.38 (inactive)	0.629	-0.421	1.01	0.14
[N-]=[N+]=NCc1ccccc1[C@@H]1OC(c2ccc(OCCCO)cc2)=N[C@]1(CCS(=O)(=O)c1ccccc1)C(=O)N1CCOCC1	1.54	-0.401 (inactive)	0.144 (inactive)	0.971 (inactive)	3.24	1.7 (inactive)	0.456	0.256	1.07	0.256
C#CCN1[C@@H](Cc2ccc(O)cc2)C(=O)O[C@H](Cc2ccccc2)[C@@H]1/C=C/C1CC1	-0.193	-0.257 (inactive)	-4.95 (inactive)	1.09 (inactive)	0.602	-0.495 (inactive)	-0.144	-0.204	-0.139	-0.0081
CCCCC(O)C1C=CC2C(=O)N(C)C(=O)C2N1N1CCCCC1 (stereo not given)	0.506	0.882 (inactive)	1.05 (inactive)	1.97 (inactive)	2.84	-1.1 (inactive)	0.365	0.277	0.967	0.197

From PubChem BioAssay
